This is an account of results in PubChem BioAssay.

Calls of active or inactive are those of the source. Unless noted, how the calls were made is not given here.

Assay [1] deals with Wnt5a (protein binding on small-molecule microarray). As to the kind of experiment: Wnt5a binders on small-molecule microarray, primary screen, biophysical, 635/667 nm fluorescence (AID 1142).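 Further: fluorescence read at 667 nm with signal to noise per printed feature.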 Conditions: 635 nm fluorescence, higher = more signal.
Assay [2] is described as follows: cell viability in Huh7 cells, primary screen, cytotoxicity control for HCV replication inhibitor project, CellTiter-Glo luminescence, basal, 48 h (AID 1143).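 Further: Huh7 hepatoma cells carrying a hepatitis C replication reporter with no stimulus; test concentration not given here.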 The following applies: Huh7 HCV replicon, higher = more signal, called active from +8 up or from −8 down. For orientation: ATP-based viability assays read luminescence as a measure of living cells.
Assay [3] in a line: P. aeruginosa biofilm formation inhibitors, primary screen, PAO1 strain, BacTiter-Glo luminescence, LB-PBS (AID 1144). Conditions: 12 h, higher = more signal.
Assay [4] can be described thus: CREB reporter modulators without forskolin, primary screen, cell-based, PC12, CRE-LacZ reporter, unstimulated (AID 1145). The following applies: no forskolin, luminescence, 4.5 h, higher = more signal, called active from +8 up or from −8 down.
Assay [5] in a line: CREB reporter modulators under forskolin, primary screen, cell-based, PC12, CRE-LacZ reporter, forskolin-stimulated (AID 1146).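 Further: PC12 cells with 6xCRE LacZ reporter stimulated by forskolin 10 µM; beta-galactosidase reporter signal reflecting CREB driven transcription.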 Conditions: luminescence, 4.5 h, higher = more signal, called active from +8 up or from −8 down.
In assay [6] the target is Streptavidin (Streptomyces avidinii) (UniProt P22629). As to the kind of experiment: streptavidin binders on small-molecule microarray, primary screen, artefact control for SMM compound annotation, biophysical, 635/667 nm fluorescence (AID 1147).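 Further: signal reflects streptavidin binding to arrayed compounds as a control protein.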 Conditions: streptavidin binding, higher = more signal.
Assay [7] in a line: small-molecule binders of probe aInhba, primary screen, biochemical, small-molecule microarray, 635/667 nm fluorescence (AID 1148).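 Further: score merges 667nm spot fluorescence with signal-to-noise for antibody binding to printed compounds.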 The following applies: higher = more signal.
The target in assay [8] is Torsin-1A (Homo sapiens) (UniProt O14656). The assay can be described thus: torsin A binders from cell lysate, primary screen, small-molecule microarray, wild-type, 635/667 nm (AID 1149). The following applies: COS7 hTOR1A-WT lysate, 635 nm fluorescence, higher = more signal.
Assay [9] shares this target. The assay can be described thus: small-molecule binders of mutant TOR1A in lysate, primary screen, cell lysate, small-molecule microarray, COS7 lysate, 635/667 nm fluorescence (AID 1150).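 Further: score pools 667 nm emission and signal to noise measuring lysate protein binding.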 Conditions: COS7 hTOR1A mutant lysate, 635 nm fluorescence, higher = more signal.
Assay [10] concerns Sonic hedgehog protein (Shh). As to the kind of experiment: small-molecule binders of Shh protein, primary screen, biochemical, small-molecule microarray, 635/667 nm fluorescence (AID 1151).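 Further: Shh protein binding to compounds spotted on small-molecule microarray slides; score combines spot fluorescence intensity with signal-to-noise across triplicate slides.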 The following applies: small-molecule microarray binding, 635 nm fluorescence; higher = more signal.

Streptavidin (Streptomyces avidinii), sequence (P22629 whole entry, looked up): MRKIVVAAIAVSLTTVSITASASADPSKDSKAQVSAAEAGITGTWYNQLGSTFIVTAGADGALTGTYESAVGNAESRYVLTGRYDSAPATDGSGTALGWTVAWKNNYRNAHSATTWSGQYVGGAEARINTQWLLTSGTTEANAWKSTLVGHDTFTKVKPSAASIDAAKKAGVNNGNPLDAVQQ
Torsin-1A (Homo sapiens), sequence (O14656 whole entry, looked up): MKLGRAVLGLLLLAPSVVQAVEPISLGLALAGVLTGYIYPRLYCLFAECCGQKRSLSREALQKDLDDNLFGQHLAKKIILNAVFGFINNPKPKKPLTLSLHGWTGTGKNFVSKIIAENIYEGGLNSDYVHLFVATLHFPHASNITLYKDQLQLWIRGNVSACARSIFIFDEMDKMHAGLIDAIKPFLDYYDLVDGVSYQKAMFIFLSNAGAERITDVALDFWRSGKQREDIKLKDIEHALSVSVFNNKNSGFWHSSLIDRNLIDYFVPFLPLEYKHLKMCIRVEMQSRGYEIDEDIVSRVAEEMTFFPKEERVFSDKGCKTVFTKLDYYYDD

Turning to `C=CCNC(=O)[C@H]1[C@@H]2C(=O)O[C@@H](c3ccccc3)[C@@H](c3ccccc3)N2[C@@H](c2ccccc2OCCO)[C@]12C(=O)Nc1ccc(C#CCC(C(=O)OC)C(=O)OC)cc12`, the composite z-score is 0.761 in [1]; 0.999 in assay [6]; 0.277 in assay [7]; 0.954 with Torsin-1A (Homo sapiens) [8]; 1.06 with Torsin-1A (Homo sapiens) [9]; 1.84 in assay [10]. Besides, the z-score in assay [2] was -3.8 (inactive); in assay [3], 0.608 (inactive); in [4] it was -0.0784 (inactive); in assay [5] it was 0.876 (inactive).

Regarding `COC(=O)[C@@]1(CCC(=O)OC(C)(C)C)N=C(c2ccc(OCCCO)cc2)O[C@H]1c1ccccc1N=[N+]=[N-]`, the composite z-score in assay [1] is 0.174; in assay [6], -0.0572; in assay [7], -0.101; in the assay with Torsin-1A (Homo sapiens) [8] it was -0.184; with Torsin-1A (Homo sapiens) [9], -0.143; in assay [10], 0.696. In addition, the z-score in assay [2] was -4.35 (inactive); in assay [3], -0.656 (inactive); in [4] it was 2.68 (inactive); in [5], -1.21 (inactive).

For `CC1(C)[C@@H]2CC(C(O)C3C=CC4C(=O)N(Cc5ccccc5)C(=O)C4N3n3cnnc3)=C[C@H]1C2` (stereo not given in full), the composite z-score is 0.253 in [1]; 0.512 in [6]; -0.0375 in assay [7]; 1.49 with Torsin-1A (Homo sapiens) [8]; 1.33 in the assay with Torsin-1A (Homo sapiens) [9]; 0.414 in assay [10]. Further, the z-score was -0.346 (inactive) in assay [2], 0.132 (inactive) in assay [3], -0.126 (inactive) in assay [4] and 0.34 (inactive) in assay [5].

For the compound `CCCCCCc1nc(-c2ccc(OC)nc2)cc2c1[Si](C(C)C)(C(C)C)O[C@H]2c1ccccc1`, the composite z-score in [1] is 0.323; in assay [6], 0.111; in assay [7], 0.136; with Torsin-1A (Homo sapiens) [8] it was 0.0114; with Torsin-1A (Homo sapiens) [9], -0.234; in [10], 1.21. Further, the z-score in [2] was -0.295 (inactive); in [3] it was 0.0731 (inactive); in assay [4], 0.773 (inactive); in assay [5], 0.03 (inactive).

For `C=C(COC)/C(=C/C[C@@H](OC(=O)c1ccncc1)c1ccc(CO)o1)c1cc(C(=O)OC)ccc1OC`, the composite z-score in assay [1] is 1.08; in assay [6], 0.207; in assay [7] it was -0.0645; with Torsin-1A (Homo sapiens) [8], 1.1; in the assay with Torsin-1A (Homo sapiens) [9] it was 0.756; in assay [10], 2.17. Further, the z-score is -0.158 (inactive) in assay [2], -0.985 (inactive) in assay [3], 0.904 (inactive) in assay [4] and 1.31 (inactive) in [5].

`COCCOC(=O)N1C(=O)[C@@]2(c3cc(C#CCC(C(=O)OC)C(=O)OC)ccc31)[C@H](C(=O)Nc1nc3ccccc3s1)[C@H]1C(=O)O[C@H](c3ccccc3)[C@H](c3ccccc3)N1[C@@H]2c1ccccc1OCCO`: the composite z-score in assay [1] turned out to be 0.346; in assay [6], 0.487; in [7], 0.0711; with Torsin-1A (Homo sapiens) [8] it was 0.776; with Torsin-1A (Homo sapiens) [9], 0.456; in assay [10], 1.13. Also, the z-score in assay [2] was -3.81 (inactive); in assay [3], -1.12 (inactive); in assay [4] it was -0.141 (inactive); in assay [5], 0.401 (inactive).

Turning to `CCCCC(CC)C(O)C1C=CC2C(=O)N(Cc3ccccc3)C(=O)C2N1n1cnnc1` (stereo not given), the composite z-score in assay [1] is -0.205; in [6], 0.124; in assay [7] it was -0.166; in the assay with Torsin-1A (Homo sapiens) [8], 0.17; in the assay with Torsin-1A (Homo sapiens) [9], 0.606; in assay [10] it was -0.405. The z-score in assay [2] was -0.114 (inactive); in [3], 0.999 (inactive); in [4], 0.127 (inactive); in [5], 0.408 (inactive).

For the compound `C=CCC(OC(C)=O)[C@@H]1[C@@H](N(Cc2cccc3ccccc23)C(=O)c2ccc(-c3ccccc3)cc2)c2cc(OCCCO)ccc2N1C(=O)c1ccc2ccccc2c1` (stereo not given in full), the composite z-score in assay [1] was -0.0128; in assay [6] it was 0.486; in [7] it was 0.0816; with Torsin-1A (Homo sapiens) [8], -0.219; with Torsin-1A (Homo sapiens) [9] it was -0.0217; in assay [10], 0.711. Moreover, the z-score in assay [2] was 0.107 (inactive); in assay [3], -0.815 (inactive); in assay [4], 0.222 (inactive); in assay [5] it was 0.0667 (inactive).

Regarding `COC(=O)[C@H](Cc1ccccc1)N1CC2=C[C@@H](C3CC3)n3c(=O)n(C)c(=O)n3[C@H]2[C@@H]1[C@@H](O)Cc1ccccc1`, the composite z-score in [1] is 0.0601; in assay [6], 0.462; in assay [7] it was -0.0589; in the assay with Torsin-1A (Homo sapiens) [8], 0.413; in the assay with Torsin-1A (Homo sapiens) [9], -0.0857; in assay [10] it was 1.4. The z-score in assay [2] is -1.18 (inactive); in assay [3], 0.39 (inactive); in assay [4] it was 2.03 (inactive); in [5], -0.269 (inactive).

Take `Cc1nc2cc(Br)ccc2c(=O)o1`: the composite z-score worked out at 0.119 in [1]; 0.498 in [6]; 0.0319 in [7]; 0.842 with Torsin-1A (Homo sapiens) [8]; 0.642 with Torsin-1A (Homo sapiens) [9]; 0.113 in assay [10]. In addition, the z-score is -1.66 (inactive) in [2], -1.06 (inactive) in assay [3], -0.464 (inactive) in assay [4] and -1.27 (inactive) in [5].
